Test results published in the supplement of paper PMC13380429.

Assays:
[1] = test system: Vero E6 infected with SARS-CoV-2; assay: morphology score (similarity to uninfected cells); higher = more like uninfected cells; conditions: 24 h
[2] = test system: Vero E6 infected with SARS-CoV-2; assay: SARS-CoV-2 infection rate relative to infected DMSO; higher = more infection, active = 60 or less; conditions: 24 h

| SMILES | morphology score [1] | SARS-CoV-2 infection rate [2] |
| --- | --- | --- |
| CO[C@@H](C)Cn1c(=O)n(C)c2cnc3ccc(-c4cncc(C(C)(C)O)c4)cc3c21 (10 µM) | -0.000833 | 112% (inactive) |
| O=c1c(O)c(-c2ccc(O)c(O)c2)oc2cc(O)ccc12 [fisetin] (10 µM) | 0.115 | 111% (inactive) |
| O=C(OOC(=O)c1ccccc1)c1ccccc1 [benzoyl-peroxide] (10 µM) | -0.0426 | 97.5% (inactive) |
| Nc1nc(N)c2nc(-c3ccccc3)c(N)nc2n1 [triamterene] (0.833333 µM) | -0.174 | 118% (inactive) |
| COc1cc2c(cc1O)CC[C@@H]1[C@@H]2CC[C@]2(C)[C@@H](O)CC[C@@H]12 [2-methoxyestradiol] (0.833333 µM) | 0.00558 | 102% (inactive) |
| O=C(c1ccc(OCCN2CCCCC2)cc1)c1c(-c2ccc(O)cc2)sc2cc(O)ccc12 [raloxifene] (0.833333 µM) | 0.0812 | 101% (inactive) |
| Fc1ccccc1-c1nc2ccn(Cc3ccc(-c4ccc(C(F)(F)F)cc4C(F)(F)F)nn3)cc-2n1 [tegobuvir] (10 µM) | 0.081 | 102% (inactive) |
| CC(C)(O)[C@@H]1[C@H]2OC(=O)[C@@H]1[C@]1(O)C[C@H]3O[C@]34C(=O)O[C@H]2[C@]14C [picrotin] (10 µM) | 0.0343 | 111% (inactive) |
| N#Cc1ccc(N2CCN(C(=O)COc3ccc4[nH]cc(CCN)c4c3)CC2)cc1 [donitriptan] (10 µM) | -0.0047 | 100% (inactive) |
| CC(C)=CCC/C(C)=C/CC/C(C)=C/CSc1ccccc1C(=O)O [salirasib] (10 µM) | 0.161 | 89% (inactive) |
| C=C[C@H]1CN2CC[C@H]1C[C@@H]2[C@@H](O)c1ccnc2ccc(OC)cc12 [quinidine] (10 µM) | 0.155 | 108% (inactive) |
| Nc1nc2c(ncn2COCCO)c(=O)[nH]1 [acyclovir] (10 µM) | 0.109 | 104% (inactive) |
| Cc1ccccc1/N=N/c1ccc(NC(=O)c2ccnn2C)c(C)c1 (10 µM) | -0.087 | 109% (inactive) |
| CCC(COC(=O)c1cc(OC)c(OC)c(OC)c1)(c1ccccc1)N(C)C (stereo not given) [trimebutine] (10 µM) | 0.103 | 91% (inactive) |
| c1ccc2c(Cc3c[nH]c4ccccc34)c[nH]c2c1 [3,3'-diindolylmethane] (10 µM) | 0.0838 | 113% (inactive) |
| CC(=O)OCC(=O)[C@@]1(O)CC[C@H]2[C@@H]3CCC4=CC(=O)C=C[C@]4(C)[C@H]3[C@@H](O)C[C@@]21C [prednisolone-acetate] (10 µM) | -0.148 | 108% (inactive) |
| CCNC1=Nc2ccc(Cl)cc2C(C)(c2ccccc2)O1 (stereo not given) [etifoxine] (10 µM) | 0.159 | 106% (inactive) |
| C[C@H](CS)C(=O)N1CCC[C@H]1C(=O)O [captopril] (10 µM) | 0.0071 | 104% (inactive) |
| C#CC1(OCC(O)CN2CCN(c3cccc(C(F)(F)F)c3)CC2)CCCCC1 (stereo not given) [terciprazine] (10 µM) | 0.107 | 104% (inactive) |
| O=C(NC1CCN(CCCCC2(C(=O)NCC(F)(F)F)c3ccccc3-c3ccccc32)CC1)c1ccccc1-c1ccc(C(F)(F)F)cc1 [lomitapide] (0.833333 µM) | 0.223 | 87.5% (inactive) |
| CCC1(c2ccc(N)cc2)CCC(=O)NC1=O (stereo not given) [aminoglutethimide] (10 µM) | -0.0825 | 110% (inactive) |
| CNc1cc2[nH]c(=O)n(-c3ccc(NC(=O)NS(=O)(=O)c4ccc(Cl)s4)cc3)c(=O)c2cc1F [elinogrel] (10 µM) | 0.235 | 87.5% (inactive) |
| Cc1ncc(C[n+]2csc(CCO)c2C)c(N)n1 [thiamine] (10 µM) | 0.119 | 96.5% (inactive) |
| CCCCCCCC/C=C\CCCCCCCC(=O)NCCO [oleoylethanolamide] (10 µM) | 0.0636 | 102% (inactive) |
| O=C([O-])CN1CCN(CC(=O)[O-])CCN([C@H](CO)[C@H](O)CO)CCN(CC(=O)[O-])CC1.[Gd+3] (racemic) [gadobutrol] (10 µM) | -0.0306 | 109% (inactive) |
| CCN(CC)c1ccc(/C=N/NC(=O)c2ccc(O)cc2)cc1 (10 µM) | -0.186 | 107% (inactive) |
| CC(C)(C)c1[nH]cnc1/C=c1\[nH]c(=O)/c(=C/c2ccccc2)[nH]c1=O [plinabulin] (0.833333 µM) | -0.0585 | 112% (inactive) |
| Cc1nccn1CCC(C(N)=O)(c1ccccc1)c1ccccc1 [imidafenacin] (10 µM) | 0.133 | 93% (inactive) |
| O=C(O)CCc1c[nH]c2ccccc12 (10 µM) | 0.0821 | 104% (inactive) |
| CN(C)CC[C@H](CSc1ccccc1)Nc1ccc(S(=O)(=O)NC(=O)c2ccc(N3CCN(Cc4ccccc4-c4ccc(Cl)cc4)CC3)cc2)cc1[N+](=O)[O-] (10 µM) | 0.105 | 108% (inactive) |
